Experimental data taken from PubChem BioAssay (NCI).
Compounds without any hit were thinned out: in the full panel of roughly 83,000, 20% have a hit.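 Cell lines were cultured in 96-well plates, exposed to a single compound concentration, and assessed for percent growth 48 hours later.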 Unmarked numbers belong to inactive results. Calls of active or inactive are those of the source. Rule for the calls: active = growth percent below 10; inactive = the rest.

Key:
Assay in all cases: NCI-60 one-dose screen, 48 h (100 = growth as untreated, 0 = no growth, -100 = all killed)
Conditions in all cases: 10 µM unless noted
NCI-H23 lung = system: NCI-H23 lung
NCI-H226 lung = system: NCI-H226 lung
NCI-H322M lung = system: NCI-H322M lung
HOP-62 NSCLC = system: HOP-62 NSCLC
NCI-H460 lung = system: NCI-H460 lung
HOP-92 NSCLC = system: HOP-92 NSCLC
NCI-H522 lung = system: NCI-H522 lung
A549/ATCC NSCLC = system: A549/ATCC NSCLC
786-0 renal = system: 786-0 renal
COLO 205 colon = system: COLO 205 colon
DU-145 prostate = system: DU-145 prostate
K-562 leukemia = system: K-562 leukemia
MALME-3M melanoma = system: MALME-3M melanoma
MDA-MB-231 breast = system: MDA-MB-231 breast
RXF 393 renal = system: RXF 393 renal
SF-268 CNS = system: SF-268 CNS
SF-295 CNS = system: SF-295 CNS
SF-539 CNS = system: SF-539 CNS
UACC-257 melanoma = system: UACC-257 melanoma
M14 melanoma = system: M14 melanoma

SMILES	growth (NCI-H23 lung)	growth (NCI-H226 lung)	growth (NCI-H322M lung)	growth (HOP-62 NSCLC)	growth (NCI-H460 lung)	growth (HOP-92 NSCLC)	growth (NCI-H522 lung)	growth (A549/ATCC NSCLC)	growth (786-0 renal)	growth (COLO 205 colon)	growth (DU-145 prostate)	growth (K-562 leukemia)	growth (MALME-3M melanoma)	growth (MDA-MB-231 breast)	growth (RXF 393 renal)	growth (SF-268 CNS)	growth (SF-295 CNS)	growth (SF-539 CNS)	growth (UACC-257 melanoma)	growth (M14 melanoma)
C/C(=C\c1ccn(-c2ccc(N)cc2)n1)[C@@H]1C[C@@H]2O[C@]2(C)CCC[C@H](C)[C@H](O)[C@@H](C)C(=O)C(C)(C)[C@@H](O)CC(=O)O1	26.1%	31.7%	18.6%	44.7%	13.3%	48.7%	18.6%	29.8%	20.2%	1.88% (active)	-8.99% (active)	11.4%	36.7%	33.5%	-0.234% (active)	37.4%	18.6%	-2.33% (active)	59.5%	-17% (active)
CC[C@H](C)[C@H](NC(=O)[C@H]1CCCCN1C)C(=O)N(C)[C@H](C[C@@H](OC(C)=O)c1nc(C(=O)N[C@@H](Cc2ccccc2)C[C@H](C)C(=O)OC)cs1)C(C)C	11.8%	12.6%	49.3%	20.6%	14.6%	-0.123% (active)	-19.8% (active)	8.91% (active)	11.8%	-39.7% (active)	1.75% (active)	4.21% (active)	65.5%	19.5%	38.1%	31.2%	2.06% (active)	-11.3% (active)	52.9%	3.87% (active)
CC1=C(O)[C@@](C)(CCCCC[C@H](C)CCCCc2ccc(O)cc2)OOC1=O	85.2%	107%	94.6%	91.1%	108%	75.2%	64.5%	96.9%	105%	107%	113%	94.4%	87.3%	85.2%	111%	110%	90.4%	101%	89.8%	96.6%
C=C1C(=O)O[C@H]2[C@H]1CC/C(COC(=O)C(=O)c1cn(Cc3ccccc3)c3ccccc13)=C\CC[C@@]1(C)O[C@@H]21	-51.7% (active)	-70.3% (active)	-25.6% (active)	2.07% (active)	-11.4% (active)	-46.7% (active)	-69% (active)	-42.7% (active)	-75.3% (active)	-52.4% (active)	-54.1% (active)	5.58% (active)	-41.7% (active)	-57.2% (active)	-90.2% (active)	-57.5% (active)	18.8%	-51.3% (active)	-65.4% (active)	-66% (active)
CC(=O)C(c1c(O)c2ccccc2oc1=O)c1cc(=O)oc2c1ccc1ccccc12 (stereo not given)	100%	90.7%	106%	90.9%	102%	65.4%	96.2%	97%	96.3%	112%	115%	96.7%	98.7%	89.8%	97%	103%	96.3%	92.7%	102%	102%
CCCC(=O)O[C@@H]1C[C@H]2C[C@@H](O[C@@H]3O[C@@H](C)[C@@H](O)[C@@H](O)[C@H]3OC)C[C@@H](C[C@@H](C)/C=C/C=C\C[C@@H]3O[C@@H](C[C@@H]3C)[C@@H](O)C[C@H]3C[C@@]1(O)C(=O)O3)O2	25.9%	33.3%	88.4%	64.8%	47.3%	91.6%	21%	46.4%	76.6%	39.4%	48.8%	21.2%	64.7%	86.4%	72.1%	80.1%	7.39% (active)	67.6%	9.61% (active)	69.8%
O=C(Nc1ccc([N+](=O)[O-])cc1)C(Cl)(Cl)Cl	96.5%	97.8%	90.1%	96.9%	104%	88%	106%	94%	96.6%	107%	96.7%	98.2%	97.6%	95%	116%	97.6%	96.9%	94.2%	96.7%	94.1%
